# In the supplement of paper PMC10849652:
# The full data set covers some 7,900 targets. This sample favours those with a hit. About 0.6% of all pairs of compound and target were hits. A number with no mark means an inactive call.
# Legend:
# Assay in all cases: log2 fold change, soluble protein after heating vs DMSO (PISA); higher = thermal stabilisation; K562 cells, 10 uM, 30 min; active = over 0.2 and 3.5 SD of the protein, either way, in both replicates (recomputed)
# saracatinib = compound: CN1CCN(CCOc2cc(OC3CCOCC3)c3c(Nc4c(Cl)ccc5c4OCO5)ncnc3c2)CC1 [saracatinib]
# Procedure, shortened: (§1)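 K562 cells at 2×10^6 cells/mL were given 10 μM compound for 30 min. Aliquots then went through 3 min of heating across 48°C-58°C, were pooled, and were extracted in PBS with 0.5% NP-40 at 4°C, and the supernatant after 21,000xg for 90 min was quantified by TMTpro 16plex LC-MS/MS with channel sums equalised. Thermal stability relative to control samples, from duplicates, is given as log2 fold change.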
# sotrastaurin = compound: CN1CCN(c2nc(C3=C(c4c[nH]c5ccccc45)C(=O)NC3=O)c3ccccc3n2)CC1 [sotrastaurin]
# Procedure, shortened: as §1
# alvocidib = compound: CN1CC[C@H](c2c(O)cc(O)c3c(=O)cc(-c4ccccc4Cl)oc23)[C@H](O)C1 [alvocidib]
# Procedure, shortened: as §1
# Tubastatin A = compound: CN1CCc2c(c3ccccc3n2Cc2ccc(C(=O)NO)cc2)C1 [Tubastatin A]
# Procedure, shortened: as §1
# [1] = compound: CNC(=O)C1=CC=CC=C1NC2=NC(=NC=C2Cl)NC3=C(C=C(C=C3)N4CCOCC4)OC
# Procedure, shortened: as §1
# defactinib = compound: CNC(=O)c1ccc(Nc2ncc(C(F)(F)F)c(NCc3nccnc3N(C)S(C)(=O)=O)n2)cc1 [defactinib]
# Procedure, shortened: as §1
# rucaparib = compound: CNCc1ccc(-c2[nH]c3cc(F)cc4c3c2CCNC4=O)cc1 [rucaparib]
# Procedure, shortened: as §1
# [2] = compound: CNc1nc(-c2ccc3c(N)n[nH]c3c2)cc(N2C[C@@H](C(=O)NC3CCCCC3)CC[C@H]2C)n1
# Procedure, shortened: as §1
# encorafenib = compound: COC(=O)N[C@@H](C)CNc1nccc(-c2cn(C(C)C)nc2-c2cc(Cl)cc(NS(C)(=O)=O)c2F)n1 [encorafenib]
# Procedure, shortened: as §1
# [3] = compound: COC(=O)[C@H](CCSC)NC(=O)C1=C(C=C(C=C1)NC[C@H](CS)N)C2=CC=CC=C2
# Procedure, shortened: as §1
# Sequence of UniProt Q9BZL6 (Q9BZL6 whole entry, looked up): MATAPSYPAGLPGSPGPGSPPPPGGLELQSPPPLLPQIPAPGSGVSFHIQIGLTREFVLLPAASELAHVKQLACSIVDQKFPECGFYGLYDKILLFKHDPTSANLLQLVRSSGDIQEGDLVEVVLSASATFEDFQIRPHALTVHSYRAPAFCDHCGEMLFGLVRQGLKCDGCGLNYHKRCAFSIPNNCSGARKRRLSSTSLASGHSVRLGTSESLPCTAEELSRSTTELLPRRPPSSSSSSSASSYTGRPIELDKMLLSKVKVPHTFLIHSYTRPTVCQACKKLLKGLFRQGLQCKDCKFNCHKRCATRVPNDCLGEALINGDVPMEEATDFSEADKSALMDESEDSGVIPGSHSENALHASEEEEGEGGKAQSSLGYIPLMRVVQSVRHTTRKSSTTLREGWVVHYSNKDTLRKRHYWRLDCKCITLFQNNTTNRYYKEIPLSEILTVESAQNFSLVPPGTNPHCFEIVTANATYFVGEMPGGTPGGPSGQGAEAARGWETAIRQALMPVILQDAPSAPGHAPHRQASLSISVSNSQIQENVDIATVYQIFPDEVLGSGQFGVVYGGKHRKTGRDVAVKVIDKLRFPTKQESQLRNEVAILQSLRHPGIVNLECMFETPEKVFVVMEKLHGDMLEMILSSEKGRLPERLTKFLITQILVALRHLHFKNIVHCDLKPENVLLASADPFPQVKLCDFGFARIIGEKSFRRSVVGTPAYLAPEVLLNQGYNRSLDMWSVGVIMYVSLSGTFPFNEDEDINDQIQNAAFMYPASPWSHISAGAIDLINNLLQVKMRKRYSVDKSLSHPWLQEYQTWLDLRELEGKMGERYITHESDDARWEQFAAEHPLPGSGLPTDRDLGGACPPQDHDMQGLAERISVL
# Sequence of UniProt Q14289 (Q14289 whole entry, looked up): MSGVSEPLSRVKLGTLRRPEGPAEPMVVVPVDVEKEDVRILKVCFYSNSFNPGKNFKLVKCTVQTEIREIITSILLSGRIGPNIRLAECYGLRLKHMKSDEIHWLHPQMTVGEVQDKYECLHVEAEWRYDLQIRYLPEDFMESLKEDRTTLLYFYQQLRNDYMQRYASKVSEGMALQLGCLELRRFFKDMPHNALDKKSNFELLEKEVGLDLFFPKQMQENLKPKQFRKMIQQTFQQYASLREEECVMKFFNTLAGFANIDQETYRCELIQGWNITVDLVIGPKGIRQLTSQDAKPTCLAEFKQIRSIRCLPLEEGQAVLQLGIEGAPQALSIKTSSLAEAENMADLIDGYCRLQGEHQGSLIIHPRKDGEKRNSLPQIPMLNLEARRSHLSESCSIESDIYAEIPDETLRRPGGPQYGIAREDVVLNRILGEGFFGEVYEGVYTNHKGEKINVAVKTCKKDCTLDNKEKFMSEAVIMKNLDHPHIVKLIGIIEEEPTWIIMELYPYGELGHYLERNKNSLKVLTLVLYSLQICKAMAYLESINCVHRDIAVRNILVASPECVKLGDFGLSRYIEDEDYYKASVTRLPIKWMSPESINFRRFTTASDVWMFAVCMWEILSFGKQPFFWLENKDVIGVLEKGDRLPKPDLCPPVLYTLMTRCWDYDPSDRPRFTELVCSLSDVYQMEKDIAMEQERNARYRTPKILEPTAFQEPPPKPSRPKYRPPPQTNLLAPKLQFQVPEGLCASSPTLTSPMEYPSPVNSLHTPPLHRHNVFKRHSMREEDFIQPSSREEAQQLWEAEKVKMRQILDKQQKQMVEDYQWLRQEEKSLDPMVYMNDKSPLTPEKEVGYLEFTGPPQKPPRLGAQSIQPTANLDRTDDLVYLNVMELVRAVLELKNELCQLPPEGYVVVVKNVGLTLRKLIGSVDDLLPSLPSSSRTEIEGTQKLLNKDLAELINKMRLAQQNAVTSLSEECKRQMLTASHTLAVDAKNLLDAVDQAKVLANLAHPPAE
# Sequence of UniProt Q9NYI0 (Q9NYI0 whole entry, looked up): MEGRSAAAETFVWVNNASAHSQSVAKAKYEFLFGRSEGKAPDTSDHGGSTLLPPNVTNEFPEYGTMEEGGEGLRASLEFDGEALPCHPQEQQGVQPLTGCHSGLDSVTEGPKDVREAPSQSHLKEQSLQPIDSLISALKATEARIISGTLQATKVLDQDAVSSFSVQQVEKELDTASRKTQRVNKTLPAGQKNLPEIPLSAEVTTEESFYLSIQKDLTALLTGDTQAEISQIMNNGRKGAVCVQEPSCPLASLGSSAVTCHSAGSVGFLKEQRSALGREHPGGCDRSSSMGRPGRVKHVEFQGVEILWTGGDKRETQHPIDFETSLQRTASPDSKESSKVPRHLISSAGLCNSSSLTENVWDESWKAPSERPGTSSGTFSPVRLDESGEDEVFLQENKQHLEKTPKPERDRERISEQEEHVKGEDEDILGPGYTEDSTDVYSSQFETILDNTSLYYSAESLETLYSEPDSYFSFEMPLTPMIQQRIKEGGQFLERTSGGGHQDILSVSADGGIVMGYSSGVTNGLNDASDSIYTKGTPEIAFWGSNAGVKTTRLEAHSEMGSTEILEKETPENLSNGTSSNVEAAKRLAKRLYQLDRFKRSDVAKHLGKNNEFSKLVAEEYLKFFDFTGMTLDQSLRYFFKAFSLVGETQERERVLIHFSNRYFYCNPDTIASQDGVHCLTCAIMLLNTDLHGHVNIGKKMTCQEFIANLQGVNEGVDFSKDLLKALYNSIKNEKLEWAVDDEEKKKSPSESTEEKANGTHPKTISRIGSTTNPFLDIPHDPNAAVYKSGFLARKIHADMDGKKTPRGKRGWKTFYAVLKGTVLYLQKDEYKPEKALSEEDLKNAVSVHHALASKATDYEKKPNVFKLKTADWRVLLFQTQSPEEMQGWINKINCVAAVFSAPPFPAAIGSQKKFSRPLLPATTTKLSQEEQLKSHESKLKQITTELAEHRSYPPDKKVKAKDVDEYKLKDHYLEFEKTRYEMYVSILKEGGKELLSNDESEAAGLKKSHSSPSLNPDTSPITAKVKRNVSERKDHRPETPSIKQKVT
# Sequence of UniProt Q8NDX5 (Q8NDX5 whole entry, looked up): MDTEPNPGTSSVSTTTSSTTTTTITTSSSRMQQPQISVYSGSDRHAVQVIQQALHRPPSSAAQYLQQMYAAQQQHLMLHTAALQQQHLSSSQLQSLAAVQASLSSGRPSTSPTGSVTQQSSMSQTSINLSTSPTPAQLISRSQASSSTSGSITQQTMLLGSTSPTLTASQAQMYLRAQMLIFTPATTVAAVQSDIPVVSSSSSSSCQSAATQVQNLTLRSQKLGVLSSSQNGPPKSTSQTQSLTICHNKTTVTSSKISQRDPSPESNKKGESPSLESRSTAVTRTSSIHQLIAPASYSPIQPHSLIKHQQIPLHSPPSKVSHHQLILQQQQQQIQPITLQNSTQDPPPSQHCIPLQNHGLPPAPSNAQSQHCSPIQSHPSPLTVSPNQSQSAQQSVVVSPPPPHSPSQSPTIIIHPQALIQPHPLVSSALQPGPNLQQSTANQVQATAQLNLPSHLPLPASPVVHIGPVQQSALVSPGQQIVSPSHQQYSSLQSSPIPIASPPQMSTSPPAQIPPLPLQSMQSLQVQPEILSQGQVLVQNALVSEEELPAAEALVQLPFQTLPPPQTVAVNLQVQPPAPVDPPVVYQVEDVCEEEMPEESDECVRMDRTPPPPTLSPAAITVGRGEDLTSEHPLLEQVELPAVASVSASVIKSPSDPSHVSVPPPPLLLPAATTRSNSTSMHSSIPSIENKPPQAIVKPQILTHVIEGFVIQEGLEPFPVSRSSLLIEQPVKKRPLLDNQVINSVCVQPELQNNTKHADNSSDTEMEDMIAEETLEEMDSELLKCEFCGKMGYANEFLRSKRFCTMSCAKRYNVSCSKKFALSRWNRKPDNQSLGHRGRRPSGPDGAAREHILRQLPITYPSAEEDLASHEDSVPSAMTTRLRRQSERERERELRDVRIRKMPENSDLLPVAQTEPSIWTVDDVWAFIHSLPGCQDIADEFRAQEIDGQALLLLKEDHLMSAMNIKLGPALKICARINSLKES
# Sequence of UniProt Q9H307 (Q9H307 whole entry, looked up): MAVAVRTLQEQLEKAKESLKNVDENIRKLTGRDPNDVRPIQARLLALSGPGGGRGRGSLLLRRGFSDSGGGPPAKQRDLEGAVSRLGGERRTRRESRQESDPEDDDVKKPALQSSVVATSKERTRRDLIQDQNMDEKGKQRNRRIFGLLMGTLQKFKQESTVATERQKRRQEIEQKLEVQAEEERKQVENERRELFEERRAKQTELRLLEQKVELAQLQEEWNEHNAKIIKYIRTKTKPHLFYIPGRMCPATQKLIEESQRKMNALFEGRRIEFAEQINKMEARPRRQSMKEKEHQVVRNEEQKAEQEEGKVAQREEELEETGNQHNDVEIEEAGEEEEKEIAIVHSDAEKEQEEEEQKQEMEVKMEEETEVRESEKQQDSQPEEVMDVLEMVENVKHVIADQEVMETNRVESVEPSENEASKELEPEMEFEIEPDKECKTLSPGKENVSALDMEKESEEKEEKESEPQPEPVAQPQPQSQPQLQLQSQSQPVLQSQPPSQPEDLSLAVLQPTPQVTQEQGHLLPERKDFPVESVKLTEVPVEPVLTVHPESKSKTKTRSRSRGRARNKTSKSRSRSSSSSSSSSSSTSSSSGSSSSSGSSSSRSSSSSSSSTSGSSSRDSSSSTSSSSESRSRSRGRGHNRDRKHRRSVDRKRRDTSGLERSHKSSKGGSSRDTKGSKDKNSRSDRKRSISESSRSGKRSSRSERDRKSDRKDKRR
# Sequence of UniProt P40425 (P40425 whole entry, looked up): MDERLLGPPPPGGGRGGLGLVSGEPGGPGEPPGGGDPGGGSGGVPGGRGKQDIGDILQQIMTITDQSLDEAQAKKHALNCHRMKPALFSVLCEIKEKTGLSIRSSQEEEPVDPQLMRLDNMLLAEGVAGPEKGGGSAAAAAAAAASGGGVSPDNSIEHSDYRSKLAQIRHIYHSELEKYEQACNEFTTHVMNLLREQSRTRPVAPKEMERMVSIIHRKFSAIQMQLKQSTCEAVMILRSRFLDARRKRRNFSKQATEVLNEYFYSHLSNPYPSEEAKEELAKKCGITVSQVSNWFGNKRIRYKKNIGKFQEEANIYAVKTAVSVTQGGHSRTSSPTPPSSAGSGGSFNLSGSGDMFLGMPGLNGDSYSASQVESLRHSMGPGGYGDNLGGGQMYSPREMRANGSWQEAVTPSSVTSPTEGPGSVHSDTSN
Target,log2 fold change (saracatinib),log2 fold change (sotrastaurin),log2 fold change (alvocidib),log2 fold change (Tubastatin A),log2 fold change [1],log2 fold change (defactinib),log2 fold change (rucaparib),log2 fold change [2],log2 fold change (encorafenib),log2 fold change [3]
PCBP1 (UniProt Q15365),0.009,-0.073,-0.119,0.013,-0.015,-0.151,-0.015,0.03,0.052,-0.034
POLB (UniProt P06746),-0.21,-0.16,0.195,0.138,0.062,,0.095,0.05,0.031,
PTPA (UniProt Q15257),0.009,0.068,-0.06,-0.029,-0.036,-0.033,-0.045,-0.012,0.012,0.003
PITRM1 isoform 2 (UniProt Q5JRX3),-0.016,-0.045,-0.022,0.009,-0.027,-0.034,-0.051,0.09,-0.032,-0.005
PRKAR2B (UniProt P31323),-0.024,-0.486 (active),-0.053,0.02,-0.168,-0.191,0.086,0.014,0.069,-0.004
PRKD2 isoform 3 (UniProt Q9BZL6),-0.031,-0.273,0.034,0,-0.242,-0.004,,-0.075,,-0.024
PBX2 (UniProt P40425),0.082,-0.023,-0.141,-0.069,-0.022,-0.36,,-0.046,,-0.044
PAK4 (UniProt O96013),-0.047,0.098,-0.06,0.005,-0.012,-0.017,-0.067,0,0.085,0.03
PNPLA2 (UniProt Q96AD5),0.015,-0.028,-0.058,-0.034,-0.039,0,-0.06,0.154,-0.012,-0.056
PYGL (UniProt P06737),0.063,-0.006,0.097,-0.007,-0.185,-0.039,-0.028,-0.065,0.037,0.008
PHLDB1 isoform 2 (UniProt Q86UU1),-0.02,,-0.353,-0.023,-0.164,-0.035,0.011,0.066,0.089,-0.001
PCNX1 (UniProt Q96RV3),,,,-0.041,,0.027,-0.123,,0.085,-0.039
PIAS4 (UniProt Q8N2W9),-0.207,,,-0.057,,,,-0.043,,
PDE4DIP (UniProt E9PS60),,,0.095,,-0.196,0.095,0.172,,0.125,0.032
PSMD8 (UniProt K7ERW6),,,,0.235,,0.011,,,,0.066
PSD3 (UniProt Q9NYI0),,,-0.054,,,-0.004,-0.03,,0.003,-0.019

Target,log2 fold change (saracatinib),log2 fold change (sotrastaurin),log2 fold change (alvocidib),log2 fold change (Tubastatin A),log2 fold change [1],log2 fold change (defactinib),log2 fold change (rucaparib),log2 fold change [2],log2 fold change (encorafenib),log2 fold change [3]
PTK2B (UniProt Q14289),0.163,-0.104,,0.078,0.309,0.36,,-0.034,,-0.155
PIGH (UniProt Q14442),-0.099,,0.022,-0.274 (active),0.012,0.005,0.037,0.025,-0.068,-0.001
PRKX (UniProt P51817),,,,,-0.139,,,,,
PDE4A (UniProt P27815),,,-0.263,0.054,0.017,-0.145,,,,-0.018
PKN2 (UniProt Q16513),-0.059,,-0.159,0.025,0.037,-0.099,-0.039,-0.037,0.024,-0.05
PTP4A3 (UniProt O75365),,,,,,-1.14 (active),,,,-0.029
PAN2 (UniProt Q504Q3),0.113,,,,,0.001,-0.656 (active),-0.048,0.073,-0.045
PPP2R5B (UniProt Q15173),-0.161,,,,-0.064,0.051,-0.015,-0.043,0.07,-0.135
PSMD8 (UniProt K7EK21),,,0.25,,,,,,,
PSMA3 (UniProt G3V4X5),,,,,,0.061,,,,-0.208
PRKD3 (UniProt O94806),0.023,-0.31,0.066,,-0.335,-0.068,,0.002,,-0.058
PHC3 isoform 7 (UniProt Q8NDX5),,-0.071,-0.057,,-0.007,,-0.276,,0.154,
PSMB9 (UniProt P28065),,0.074,0.071,,0.062,-0.008,0.296,,-0.22,0.094
PRR14L (UniProt Q5THK1),,,0.016,0.053,,0.286,,,,0.125
PNN (UniProt Q9H307),-0.037,-0.044,-0.12,,-0.067,,0.303,-0.071,-0.174,
PKM isoform 2 (UniProt P14618),0.202,-0.133,,-0.052,,-0.045,0.125,-0.063,-0.09,-0.081
